Data: PubChem BioAssay AID1159580 (chemical genetic matrix, 2015)
Among all 5,500 compounds or so, about 2,000 (36%) were called active. Roughly 18% stayed inconclusive and do not appear here. No stated cut-off is given here; in the data, active means normalized growth mostly below about 0.91 (no sharp cut-off); inconclusive means no clear call, values can overlap the other calls; inactive means mostly above about 0.92. The list shows a part of the results.

Experiment: chemical genetic growth profiling, strain panel (AID 1159580);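 further: tested at 20 µM; growth read once vehicle control cultures reached saturation at 30 °C; 1 = growth at the plate median or of vehicle wells; lower values mean less growth of the strain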
Conditions: growth OD

Measured: normalized growth

CC(=O)OCC(CCn1cnc2cnc(N)nc21)COC(C)=O
inactive: S. cerevisiae deletion strains, locus YJR075W, strain HOC1, active compounds read low 0.991 | S. cerevisiae deletion strains, locus YKL009W, strain mrt4, active compounds read low 0.973 | S. cerevisiae deletion strains, locus YKL068W, active compounds read low 0.977 | S. cerevisiae deletion strains, locus YKL085W, strain MDH1 (second series), active compounds read low 0.971 | S. cerevisiae deletion strains, locus YKL085W, strain MDH1, active compounds read low 0.971 | S. cerevisiae deletion strains, locus YKL160W, strain elf1, active compounds read low 0.981 | S. cerevisiae deletion strains, locus YKL190W, strain CNB1, active compounds read low 0.989 | S. cerevisiae deletion strains, locus YKR001C, strain vps1, active compounds read low 0.986 | S. cerevisiae deletion strains, locus YKR026C, strain gcn3, active compounds read low 0.991 | S. cerevisiae deletion strains, locus YKR091W, strain srl3, active compounds read low 0.989 | S. cerevisiae deletion strains, locus YLL001W, strain dnm1, active compounds read low 0.986 | S. cerevisiae deletion strains, locus YLL026W, active compounds read low 0.987 | S. cerevisiae deletion strains, locus YLL041C, strain sdh2, active compounds read low 0.99 | S. cerevisiae deletion strains, locus YLR027C, strain aat2, active compounds read low 0.97 | S. cerevisiae deletion strains, locus YLR039C, strain RIC1, active compounds read low 0.955 | S. cerevisiae deletion strains, locus YLR058C, strain SHM2, active compounds read low 0.977 | S. cerevisiae deletion strains, locus YLR102C, strain apc9, active compounds read low 0.963 | S. cerevisiae deletion strains, locus YLR113W, strain HOG1, active compounds read low 0.966 | S. cerevisiae deletion strains, locus YLR221C, strain rsa3, active compounds read low 1 | S. cerevisiae deletion strains, locus YLR258W, strain gsy2, active compounds read low 0.992 | S. cerevisiae deletion strains, locus YLR262C, strain YPT6 (second series), active compounds read low 0.985 | S. cerevisiae deletion strains, locus YLR262C, strain YPT6, active compounds read low 0.96 | S. cerevisiae deletion strains, locus YLR268W, strain sec22, active compounds read low 0.964 | S. cerevisiae deletion strains, locus YLR320W, strain mms22, active compounds read low 1.01 | S. cerevisiae deletion strains, locus YLR330W, strain CHS5, active compounds read low 0.986 | S. cerevisiae deletion strains, locus YLR342W, strain FKS1 (second series), active compounds read low 1.03 | S. cerevisiae deletion strains, locus YLR342W, strain FKS1, active compounds read low 0.989 | S. cerevisiae deletion strains, locus YLR357W, strain rsc2, active compounds read low 0.969 | S. cerevisiae deletion strains, locus YLR370C, strain arc18, active compounds read low 0.994 | S. cerevisiae deletion strains, locus YLR371W, strain rom2, active compounds read low 0.955 | S. cerevisiae deletion strains, locus YLR384C, strain iki3, active compounds read low 0.974 | S. cerevisiae deletion strains, locus YLR418C, strain cdc73, active compounds read low 0.982 | S. cerevisiae deletion strains, locus YML016C, strain PPZ1, active compounds read low 0.981 | S. cerevisiae deletion strains, locus YML032C, strain rad52, active compounds read low 0.975 | S. cerevisiae deletion strains, locus YML120C, strain ndi1, active compounds read low 0.989 | S. cerevisiae deletion strains, locus YML124C, strain tub3, active compounds read low 0.973 | S. cerevisiae deletion strains, locus YMR058W, strain fet3, active compounds read low 0.988 | S. cerevisiae deletion strains, locus YMR078C, strain ctf18, active compounds read low 0.972 | S. cerevisiae deletion strains, locus YMR125W, strain sto1, active compounds read low 0.986 | S. cerevisiae deletion strains, locus YMR129W, active compounds read low 0.986 | S. cerevisiae deletion strains, locus YMR205C, strain PFK2, active compounds read low 0.992 | S. cerevisiae deletion strains, locus YMR223W, strain ubp8, active compounds read low 0.988 | S. cerevisiae deletion strains, locus YMR231W, strain pep5, active compounds read low 0.986 | S. cerevisiae deletion strains, locus YMR263W, strain SAP30, active compounds read low 0.993 | S. cerevisiae deletion strains, locus YMR307W, strain GAS1, active compounds read low 0.957 | S. cerevisiae deletion strains, locus YNL067W, strain RPL9B, active compounds read low 1 | S. cerevisiae deletion strains, locus YNL071W, strain lat1, active compounds read low 0.995 | S. cerevisiae deletion strains, locus YNL128W, strain TEP1, active compounds read low 0.992 | S. cerevisiae deletion strains, locus YNL153C, strain GIM3, active compounds read low 0.996 | S. cerevisiae deletion strains, locus YNL183C, strain NPR1, active compounds read low 0.959 | S. cerevisiae deletion strains, locus YNL209W, strain ssb2, active compounds read low 0.994 | S. cerevisiae deletion strains, locus YNL233W, strain BNI4, active compounds read low 0.99 | S. cerevisiae deletion strains, locus YNL248C, strain rpa49, active compounds read low 0.991 | S. cerevisiae deletion strains, locus YNL250W, strain rad50, active compounds read low 0.971 | S. cerevisiae deletion strains, locus YNL271C, strain bni1, active compounds read low 0.956 | S. cerevisiae deletion strains, locus YNL298W, strain CLA4, active compounds read low 0.946 | S. cerevisiae deletion strains, locus YNL307C, strain MCK1, active compounds read low 0.99 | S. cerevisiae deletion strains, locus YNL322C, strain KRE1 (second series), active compounds read low 0.995 | S. cerevisiae deletion strains, locus YNL322C, strain KRE1, active compounds read low 0.99 | S. cerevisiae deletion strains, locus YNR049C, strain mso1, active compounds read low 0.983 | S. cerevisiae deletion strains, locus YNR052C, strain pop2, active compounds read low 0.967 | S. cerevisiae deletion strains, locus YOL006C, strain TOP1, active compounds read low 0.955 | S. cerevisiae deletion strains, locus YOL012C, strain htz1 0.703 | S. cerevisiae deletion strains, locus YOL147C, strain pex11, active compounds read low 0.969 | S. cerevisiae deletion strains, locus YOR001W, strain rrp6, active compounds read low 0.974 | S. cerevisiae deletion strains, locus YOR061W, strain CKA2, active compounds read low 0.966 | S. cerevisiae deletion strains, locus YOR069W, strain VPS5, active compounds read low 0.982 | S. cerevisiae deletion strains, locus YOR070C, strain gyp1, active compounds read low 0.996 | S. cerevisiae deletion strains, locus YOR080W, strain dia2, active compounds read low 0.975 | S. cerevisiae deletion strains, locus YOR083W, strain WHI5, active compounds read low 0.987 | S. cerevisiae deletion strains, locus YOR106W, strain vam3, active compounds read low 0.982 | S. cerevisiae deletion strains, locus YOR136W, strain idh2, active compounds read low 0.959 | S. cerevisiae deletion strains, locus YOR144C, strain elg1, active compounds read low 0.958 | S. cerevisiae deletion strains, locus YOR184W, strain ser1, active compounds read low 0.966 | S. cerevisiae deletion strains, locus YOR231W, strain MKK1, active compounds read low 0.991 | S. cerevisiae deletion strains, locus YOR265W, strain rbl2, active compounds read low 0.98 | S. cerevisiae deletion strains, locus YOR270C, strain vph1, active compounds read low 1 | S. cerevisiae deletion strains, locus YOR290C, strain snf2, active compounds read low 1.01 | S. cerevisiae deletion strains, locus YOR316C, strain cot1, active compounds read low 0.958 | S. cerevisiae deletion strains, locus YPL051W, strain arl3, active compounds read low 0.984 | S. cerevisiae deletion strains, locus YPL055C, strain LGE1, active compounds read low 0.992 | S. cerevisiae deletion strains, locus YPL078C, strain atp4, active compounds read low 0.976 | S. cerevisiae deletion strains, locus YPL106C, strain sse1, active compounds read low 0.973 | S. cerevisiae deletion strains, locus YPL240C, strain hsp82, active compounds read low 0.973 | S. cerevisiae deletion strains, locus YPL241C, strain CIN2, active compounds read low 0.993 | S. cerevisiae deletion strains, locus YPL256C, strain CLN2, active compounds read low 0.958 | S. cerevisiae deletion strains, locus YPR119W, strain clb2, active compounds read low 0.974 | S. cerevisiae deletion strains, locus YPR141C, strain kar3, active compounds read low 0.943 | S. cerevisiae deletion strains, locus YPR163C, strain tif3, active compounds read low 0.966 | S. cerevisiae deletion strains, locus YPR167C, strain met16, active compounds read low 0.962 | S. cerevisiae deletion strains, strain wtn01, active compounds read low 0.965 | S. cerevisiae strains, strain wild type, active compounds read low 0.994
